The values below come from the supplement of paper PMC8728848.

About 410 targets per protein were measured; listed, in parts, are those with the strongest signals and a random draw of the rest.

Common to all, as to experiment: glycan array binding signal (z-score within array); higher = stronger binding
Holding throughout (conditions): glycan notation: IUPAC condensed, linker removed

For test [1], the target named is Gal(b1-3)GalNAc(b1-4)Gal3S(b1-4)Glc. In outline: (§1)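 The binding signal is a Z-score computed within each array and averaged over linkers. Arrays of the same protein sequence at different concentrations or buffers were also averaged together. Data originate from 3228 arrays in the Consortium for Functional Glycomics database, kept only where the protein sequence was available.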

Test [2] concerns the target Gal(b1-3)GalNAc(b1-4)[Neu5Ac(a2-3)]Gal(b1-4)Glc. In short, it runs like this:
as §1

Test [3] deals with Gal(b1-3)GalNAc(b1-4)[Neu5Gc(a2-3)]Gal(b1-4)Glc. In outline: as §1
Test [4] deals with Gal(b1-3)[Neu5Ac(a2-6)]GalNAc(b1-4)Gal(b1-4)Glc. In outline: as §1
The target in test [5] is Gal(b1-4)GlcNAc(b1-2)[Gal(b1-4)GlcNAc(b1-4)]Man(a1-3)[Gal(b1-4)GlcNAc(b1-2)Man(a1-6)]Man(b1-4)GlcNAc(b1-4)GlcNAc. In outline:
as §1

In test [6] the target is Gal(b1-4)GlcNAc(b1-3)Fuc. In short, it runs like this: as §1
Test [7] has as its target Glc(a1-3)Glc. In outline:
as §1

The target of test [8] is Glc(a1-3)Glc(a1-3)Man(a1-2)Man(a1-2)Man(a1-3)[Man(a1-3)[Man(a1-6)]Man(a1-6)]Man(b1-4)GlcNAc. In outline:
as §1

In test [9] the target is Glc(a1-6)Glc(a1-6)Glc(a1-6)Glc(a1-6)Glc. In short, it runs like this: as §1
Test [10] concerns the target Glc(a1-6)Glc(a1-6)Glc(a1-6)Glc(a1-6)Glc(a1-6)Glc(a1-6)Glc(a1-6)Glc(a1-6)Glc. In short, it runs like this:
as §1

Test [11] addresses Glc(b1-2)Glc. In short, it runs like this: as §1
The target in test [12] is Glc(b1-3)Glc(b1-3)Glc(b1-3)Glc(b1-3)Glc(b1-3)Glc(b1-3)Glc(b1-3)Glc(b1-3)Glc(b1-3)Glc(b1-3)Glc. In short, it runs like this:
as §1

For test [13], the target named is Glc(b1-4)Glc(b1-4)Glc(b1-4)Glc(b1-4)Glc(b1-4)Glc(b1-4)Glc. In outline: as §1
Test [14] deals with Glc(b1-4)Glc(b1-4)Glc(b1-4)Glc(b1-4)Glc(b1-4)Glc(b1-4)Glc(b1-4)Glc(b1-4)Glc. In short, it runs like this: as §1
The target of test [15] is Glc(b1-6)Glc(b1-6)Glc(b1-6)Glc. In outline:
as §1

Test [16] addresses GlcA(b1-3)GlcNAc(b1-4)GlcA(b1-3)GlcNAc(b1-4)GlcA(b1-3)GlcNAc(b1-4)GlcA(b1-3)GlcNAc(b1-4)GlcA(b1-3)GlcNAc(b1-4)GlcA(b1-3)GlcNAc(b1-4)GlcA(b1-3)GlcNAc. In outline: as §1
Test [17] concerns the target GlcNAc(a1-4)Gal. In outline: as §1
Test [18] has as its target GlcNAc(b1-2)Man. In short, it runs like this:
as §1

Test [19] concerns the target GlcNAc(b1-4)GlcNAc. In short, it runs like this: as §1
The target in test [20] is Man(a1-2)Man(a1-2)Man(a1-3)[Man(a1-2)Man(a1-3)[Man(a1-2)Man(a1-6)]Man(a1-6)]Man(b1-4)GlcNAc(b1-4)GlcNAc. In short, it runs like this: as §1
For test [21], the target named is Man(a1-3)[Man(a1-6)]Man. In short, it runs like this:
as §1

In test [22] the target is Neu5Ac(a2-3)Gal. In outline:
as §1

Test [23] deals with Neu5Ac(a2-3)Gal(b1-3)GalNAc(b1-4)[Neu5Ac(a2-3)]Gal(b1-4)Glc. In outline:
as §1

The target in test [24] is Neu5Ac(a2-3)Gal(b1-4)[Fuc(a1-3)]GlcNAc(b1-3)Gal. In outline: as §1
In test [25] the target is Neu5Ac(a2-3)[GalNAc(b1-4)]Gal(b1-3)GalNAc(b1-4)[Neu5Ac(a2-3)]Gal(b1-4)Glc. In short, it runs like this: as §1
Test [26] addresses Neu5Ac(a2-3)[GalNAc(b1-4)]Gal(b1-4)Glc. In short, it runs like this:
as §1

The target in test [27] is Neu5Ac(a2-8)Neu5Ac(a2-3)[Gal(b1-3)GalNAc(b1-4)]Gal(b1-4)Glc. In short, it runs like this: as §1
For test [28], the target named is Neu5Ac(b2-3)Gal(b1-4)Glc. In outline:
as §1

Test [29] concerns the target Rha(a1-6)Glc. In short, it runs like this:
as §1

For test [30], the target named is Fuc(a1-3)[Gal(b1-4)]GlcNAc. In short, it runs like this: as §1
In test [31] the target is Gal(a1-3)Gal(b1-3)GlcNAc. In outline: as §1
For test [32], the target named is Gal(b1-4)GlcNAc(b1-3)Gal(b1-4)GlcNAc. In outline: as §1
Test [33] concerns the target Gal3S6S(b1-4)GlcNAc6S. In outline:
as §1

Test [34] deals with Glc(a1-4)Glc. In outline:
as §1

The target in test [35] is Glc(a1-6)Glc(a1-6)Glc. In outline: as §1
Test [36] addresses Glc(b1-4)Glc. In short, it runs like this:
as §1

Test [37] addresses GlcA(b1-3)Gal. In short, it runs like this:
as §1

Test [38] addresses GlcNAc(a1-3)Gal(b1-4)GlcNAc. In short, it runs like this: as §1
Test [39] concerns the target Man(a1-2)Man(a1-2)Man(a1-6)[Man(a1-3)]Man. In short, it runs like this:
as §1

For test [40], the target named is Man(a1-2)Man(a1-3)[Man(a1-6)]Man(a1-6)[Man(a1-2)Man(a1-3)]Man(b1-4)GlcNAc(b1-4)GlcNAc. In outline: as §1
In test [41] the target is Neu5Ac(a2-3)Gal(b1-3)[Fuc(a1-4)]GlcNAc. In outline: as §1
Test [42] addresses Neu5Ac(a2-3)Gal(b1-4)Glc. In outline: as §1
The target in test [43] is Neu5Ac(a2-3)[GalNAc(b1-4)]Gal(b1-4)GlcNAc. In short, it runs like this:
as §1

In test [44] the target is Neu5Gc(a2-3)Gal(b1-3)GlcNAc. In outline:
as §1

B1: MIC4-A5 (Toxoplasma gondii), Q9XZH7 (protein)
chain: SPDFHDEVECVHTGNIGSKAQTIGEVKRASSLSECRARCQAEKECSHYTYNVKSGLCYPKRGKPQFYKYLGDMTGSRTCDTS
Consider B1, for which the “glycan array binding signal (z-score)” value in [1] was 5.56; in test [2], 5.3; in test [3], 4.89; in [4], 6.12; in test [5] it was 3.22; in [6], -0.248. In addition, the “glycan array binding signal (z-score)” value is -0.306 in test [7]; -0.323 in [8]; -0.323 in test [9]; -0.323 in test [10]; -0.32 in test [11]; -0.323 in [12]. Further, the “glycan array binding signal (z-score)” value in test [13], in [14], in [15], in test [16], in [17] and in test [18] was -0.323 each time. The “glycan array binding signal (z-score)” value in test [19] was -0.323; in [20], -0.323; in test [21], -0.323; in test [22], -0.323; in [23] it was -0.191; in [24], -0.323. Further, the “glycan array binding signal (z-score)” value is -0.323 in [25]; -0.311 in test [26]; 6.1 in test [27]; -0.32 in test [28]; -0.322 in test [29].

B2: FaeGac (Escherichia coli) (protein)
chain: WMTGDFNGSVDIGGSITADDYRQKWEWKVGTGLNGFGNVLNDLTNGGTKLTITVTGNKPILLGRTKEAFATPVTGGVDGIPHIAFTDYEGASVVLRKPDGETNKNGLAYFVLPMKNAGGTKVGSVKVNASYAGVLGRGGVTSADGELLSLFADGLSSIFYGGLPRGSELSAGSAAAARTKLFGSLSRDDILGQIQRVNANVTSLVDVAGSYRENMEYTDGNVVSAAYALGIANGQTIEATFNQAVTTSTQWSAPLNVAITYY
B2: the “glycan array binding signal (z-score)” value is -0.598 in [30]; -0.126 in test [31]; -0.084 in test [32]; 1.17 in test [33]; 5.96 in [34]; 6.71 in test [35]. Moreover, the “glycan array binding signal (z-score)” value is 4.43 in [36]; -0.705 in test [37]; 0.229 in test [38]; 3.1 in [39]; 0.527 in test [40]; 0.445 in [41]. The “glycan array binding signal (z-score)” value in test [42] was -0.81; in [43], -0.863; in test [44] it was -0.826.
